Source: PubChem BioAssay (NCI)
This is part of a sample that, as a whole, favours compounds with a hit. Of some 79,000 tested, about 15% had one in any assay. A number with no mark means an inactive call. Activity calls are given as the source filed them. Rule as the data show it: active = growth inhibition above about 70%; inactive = the rest.

Assays:
[1] = NCI Yeast Anticancer Drug Screen. Data for the rad52 strain (AID 147);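 also: 0% = growth of vehicle-treated control cultures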; details: S. cerevisiae rad52 mutant growth inhibition, stronger effect = higher value
Procedure, shortened: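 Vehicle-treated cultures served as the reference for growth inhibition of compound-exposed yeast bearing a DNA repair mutation.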

[2] = NCI Yeast Anticancer Drug Screen. Data for the wt1 strain (AID 149);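 also: 0% = growth of vehicle-treated wt1 cultures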; details: S. cerevisiae wt1 strain (SPY 50644) growth inhibition, stronger effect = higher value
Procedure, shortened: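 Vehicle-normalised growth inhibition; strain wt1; compound exposure.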

[3] = NCI Yeast Anticancer Drug Screen. Data for the rad50EPP+ strain (AID 151);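 also: 0% = growth of vehicle-treated control cultures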; details: S. cerevisiae rad50 mutant strain, stronger effect = higher value
Procedure, shortened: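 In this screen, rad50EPP+ yeast were exposed to compounds. Growth inhibition was scored against vehicle-treated controls.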

[4] = NCI Yeast Anticancer Drug Screen. Data for the mgt1 strain (AID 153); details: S. cerevisiae mgt1 mutant growth inhibition, stronger effect = higher value
Procedure, shortened: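 mgt1 strain exposed; growth vs vehicle control recorded as inhibition.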

[5] = NCI Yeast Anticancer Drug Screen. Data for the rad50 strain (AID 155);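 also: 0% = growth of vehicle-only cultures of the same strain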; details: S. cerevisiae rad50 strain growth inhibition, stronger effect = higher value
Procedure, shortened: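 A DNA repair-deficient yeast mutant serves as the test organism; compound-induced growth inhibition is calculated against vehicle-treated cells.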

[6] = NCI Yeast Anticancer Drug Screen. Data for the mec2-1 strain (AID 157); details: S. cerevisiae mec2-1 strain, stronger effect = higher value
Procedure, shortened: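 Vehicle-treated cultures served as reference for growth inhibition of compound-exposed mec2-1 yeast.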

[7] = NCI Yeast Anticancer Drug Screen. Data for the rad14 strain (AID 159);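 also: 0% = growth of vehicle-treated control cultures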; details: S. cerevisiae rad14 strain growth inhibition, stronger effect = higher value
Procedure, shortened: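 Vehicle-treated cultures served as the baseline for growth inhibition of a DNA repair-mutant yeast strain exposed to each compound.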

[8] = NCI Yeast Anticancer Drug Screen. Data for the sgs1 mgt1 strain (AID 161);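 also: 0% = growth of cultures given vehicle only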; details: S. cerevisiae sgs1 mgt1 strain, stronger effect = higher value
Procedure, shortened: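 Test agents were incubated with a DNA-repair-mutant yeast strain. Growth was then read and compared against vehicle-treated controls.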

[9] = NCI Yeast Anticancer Drug Screen. Data for the CLN2oe strain (AID 163);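 also: 0% = growth of vehicle-only control cultures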; details: S. cerevisiae CLN2oe strain, stronger effect = higher value
Procedure, shortened: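 Inhibition relative to vehicle-treated yeast is reported. Cells: strain with genetic alteration in cell-cycle control, grown with compound.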

[10] = NCI Yeast Anticancer Drug Screen. Data for the cln2 rad14 strain (AID 165);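 also: 0% = growth equal to vehicle treated cultures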; details: S. cerevisiae cln2 rad14 strain, stronger effect = higher value
Procedure, shortened: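 Each compound was tested on cln2 rad14 yeast. Inhibition of growth was calculated against vehicle-exposed controls.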

[11] = NCI Yeast Anticancer Drug Screen. Data for the bub3 strain (AID 167); details: S. cerevisiae bub3 mutant strain, stronger effect = higher value
Procedure, shortened: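 Inhibition values come from growth of compound-treated mutant yeast normalised to vehicle-treated controls.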

[12] = NCI Yeast Anticancer Drug Screen. Data for the wt2 strain (AID 169);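 also: 0% = growth of vehicle-treated yeast cultures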; details: S. cerevisiae wt2 strain growth inhibition, stronger effect = higher value
Procedure, shortened: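 Inhibition of yeast growth was determined after compound treatment, normalised to controls receiving only vehicle.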

[13] = NCI Yeast Anticancer Drug Screen. Data for the mlh1 strain (AID 171);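 also: 0% = growth of vehicle-treated control cultures of the same strain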; details: S. cerevisiae mlh1 strain growth inhibition, stronger effect = higher value
Procedure, shortened: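 Vehicle-normalised growth inhibition of a repair- or checkpoint-altered yeast strain following compound treatment.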

[14] = NCI Yeast Anticancer Drug Screen. Data for the sgs1 strain (AID 173);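 also: 0% = growth of vehicle-only control cultures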; details: S. cerevisiae sgs1 mutant, stronger effect = higher value
Procedure, shortened: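 Screen format: yeast with repair or checkpoint alterations, compound exposure, growth read relative to vehicle.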

[15] = NCI Yeast Anticancer Drug Screen. Data for the mlh1 rad18 strain (AID 175); details: S. cerevisiae mlh1 rad18 strain growth inhibition, stronger effect = higher value
Procedure, shortened: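 Vehicle-treated cultures served as the reference for growth inhibition in a yeast strain carrying DNA damage repair alterations exposed to each compound.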

[16] = NCI Yeast Anticancer Drug Screen. Data for the rad18 strain (AID 177); details: S. cerevisiae rad18 mutant growth inhibition, stronger effect = higher value
Procedure, shortened: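 Test articles were incubated with altered yeast defective in DNA damage repair. Results are given as inhibition of growth versus vehicle.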

[17] = at 5.0 µM (retest, dose inferred, filed as 0.5)
[18] = at 50.0 µM (retest, dose inferred, filed as 5.0)

**Q.** For S=c1[nH]nc(Nc2ccc(Cl)cc2)s1, which growth inhibition ([1]; at 1.2 µM) is on record?
**A.** -6%

**Q.** What about the growth inhibition ([1]; at 3.7 µM) of the same compound?
**A.** -9%

**Q.** What about the growth inhibition ([1]; at 11.0 µM) of the same compound?
**A.** 1%

**Q.** What about the growth inhibition ([1]; at 33.0 µM) of the same compound?
**A.** 70% (active)

**Q.** And the growth inhibition ([1]; at 100.0 µM)?
**A.** 96% (active)

**Q.** What about the growth inhibition ([2]; at 1.2 µM) of the same compound?
**A.** 1%

**Q.** And the growth inhibition ([2]; at 3.7 µM)?
**A.** 4%

**Q.** What about the growth inhibition ([2]; at 11.0 µM) of the same compound?
**A.** 6%

**Q.** And the growth inhibition ([2]; at 33.0 µM)?
**A.** 36%

**Q.** And the growth inhibition ([2]; at 100.0 µM)?
**A.** 89% (active)

**Q.** What about the growth inhibition ([3]; at 1.2 µM) of the same compound?
**A.** -2%

**Q.** What about the growth inhibition ([3]; at 3.7 µM) of the same compound?
**A.** -10%

**Q.** And the growth inhibition ([3]; at 11.0 µM)?
**A.** 13%

**Q.** And the growth inhibition ([3]; at 33.0 µM)?
**A.** 27%

**Q.** What about the growth inhibition ([3]; at 100.0 µM) of the same compound?
**A.** 23%

**Q.** And the growth inhibition ([4]; at 1.2 µM)?
**A.** -1%

**Q.** And the growth inhibition ([4]; at 3.7 µM)?
**A.** -7%

**Q.** What about the growth inhibition ([4]; at 11.0 µM) of the same compound?
**A.** -2%

**Q.** And the growth inhibition ([4]; at 33.0 µM)?
**A.** -8%

**Q.** And the growth inhibition ([4]; at 100.0 µM)?
**A.** 19%

**Q.** And the growth inhibition ([5]; at 1.2 µM)?
**A.** -7%

**Q.** And the growth inhibition ([5]; at 3.7 µM)?
**A.** -13%

**Q.** What about the growth inhibition [5, 17] of the same compound?
**A.** -150%

**Q.** And the growth inhibition ([5]; at 11.0 µM)?
**A.** -10%

**Q.** What about the growth inhibition ([5]; at 33.0 µM) of the same compound?
**A.** -17%

**Q.** And the growth inhibition [5, 18]?
**A.** 32%

**Q.** And the growth inhibition ([5]; at 50.0 µM)?
**A.** 92.8% (active)

**Q.** And the growth inhibition ([5]; at 100.0 µM)?
**A.** 42%

**Q.** And the growth inhibition ([6]; at 1.2 µM)?
**A.** -1%

**Q.** What about the growth inhibition ([6]; at 3.7 µM) of the same compound?
**A.** -1%

**Q.** And the growth inhibition [6, 17]?
**A.** -49%

**Q.** And the growth inhibition ([6]; at 11.0 µM)?
**A.** -6%

**Q.** What about the growth inhibition ([6]; at 33.0 µM) of the same compound?
**A.** 3%

**Q.** And the growth inhibition [6, 18]?
**A.** 93% (active)

**Q.** And the growth inhibition ([6]; at 50.0 µM)?
**A.** 91.8% (active)

**Q.** And the growth inhibition ([6]; at 100.0 µM)?
**A.** 91% (active)

**Q.** What about the growth inhibition ([7]; at 1.2 µM) of the same compound?
**A.** -3%

**Q.** What about the growth inhibition ([7]; at 3.7 µM) of the same compound?
**A.** 1%

**Q.** And the growth inhibition ([7]; at 11.0 µM)?
**A.** 0%

**Q.** And the growth inhibition ([7]; at 33.0 µM)?
**A.** 46%

**Q.** And the growth inhibition ([7]; at 100.0 µM)?
**A.** 96% (active)

**Q.** And the growth inhibition [8, 17]?
**A.** -61%

**Q.** What about the growth inhibition [8, 18] of the same compound?
**A.** 86% (active)

**Q.** And the growth inhibition ([8]; at 50.0 µM)?
**A.** 89% (active)

**Q.** And the growth inhibition ([9]; at 1.2 µM)?
**A.** -7%

**Q.** And the growth inhibition ([9]; at 3.7 µM)?
**A.** -7%

**Q.** What about the growth inhibition ([9]; at 11.0 µM) of the same compound?
**A.** -13%

**Q.** What about the growth inhibition ([9]; at 33.0 µM) of the same compound?
**A.** -11%

**Q.** What about the growth inhibition ([9]; at 100.0 µM) of the same compound?
**A.** 73% (active)

**Q.** What about the growth inhibition [10, 17] of the same compound?
**A.** -55%

**Q.** What about the growth inhibition [10, 18] of the same compound?
**A.** 83% (active)

**Q.** What about the growth inhibition ([10]; at 50.0 µM) of the same compound?
**A.** 90.5% (active)

**Q.** And the growth inhibition ([11]; at 1.2 µM)?
**A.** -3%

**Q.** What about the growth inhibition ([11]; at 3.7 µM) of the same compound?
**A.** -1%

**Q.** And the growth inhibition [11, 17]?
**A.** -67%

**Q.** And the growth inhibition ([11]; at 11.0 µM)?
**A.** -7%

**Q.** And the growth inhibition ([11]; at 33.0 µM)?
**A.** -10%

**Q.** What about the growth inhibition [11, 18] of the same compound?
**A.** 38%

**Q.** What about the growth inhibition ([11]; at 50.0 µM) of the same compound?
**A.** 88.8% (active)

**Q.** And the growth inhibition ([11]; at 100.0 µM)?
**A.** 9%

**Q.** What about the growth inhibition ([12]; at 1.2 µM) of the same compound?
**A.** 1%

**Q.** What about the growth inhibition ([12]; at 3.7 µM) of the same compound?
**A.** 9%

**Q.** And the growth inhibition ([12]; at 11.0 µM)?
**A.** 8%

**Q.** What about the growth inhibition ([12]; at 33.0 µM) of the same compound?
**A.** 82% (active)

**Q.** What about the growth inhibition ([12]; at 100.0 µM) of the same compound?
**A.** 98% (active)

**Q.** And the growth inhibition ([13]; at 1.2 µM)?
**A.** -7%

**Q.** And the growth inhibition ([13]; at 3.7 µM)?
**A.** -2%

**Q.** What about the growth inhibition ([13]; at 11.0 µM) of the same compound?
**A.** -4%

**Q.** And the growth inhibition ([13]; at 33.0 µM)?
**A.** 8%

**Q.** What about the growth inhibition ([13]; at 100.0 µM) of the same compound?
**A.** 61%

**Q.** What about the growth inhibition ([14]; at 1.2 µM) of the same compound?
**A.** -14%

**Q.** What about the growth inhibition ([14]; at 3.7 µM) of the same compound?
**A.** -7%

**Q.** What about the growth inhibition ([14]; at 11.0 µM) of the same compound?
**A.** 2%

**Q.** And the growth inhibition ([14]; at 33.0 µM)?
**A.** 37%

**Q.** And the growth inhibition ([14]; at 100.0 µM)?
**A.** 91% (active)

**Q.** And the growth inhibition [15, 17]?
**A.** -149%

**Q.** What about the growth inhibition [15, 18] of the same compound?
**A.** 19%

**Q.** What about the growth inhibition ([15]; at 50.0 µM) of the same compound?
**A.** 92.6% (active)

**Q.** And the growth inhibition ([16]; at 1.2 µM)?
**A.** -3%

**Q.** And the growth inhibition ([16]; at 3.7 µM)?
**A.** 2%

**Q.** And the growth inhibition ([16]; at 11.0 µM)?
**A.** -4%

**Q.** What about the growth inhibition ([16]; at 33.0 µM) of the same compound?
**A.** 38%

**Q.** What about the growth inhibition ([16]; at 100.0 µM) of the same compound?
**A.** 94% (active)
